Measurements reported in ChEMBL document CHEMBL1157539, “Thousands of chemical starting points for antimalarial lead identification” (Nature, 2010).

Test system: HepG2
Assay: GSK_TCMDC: Percent inhibition of human HepG2 cell line. Test compounds present at 10uM.
Type: functional

| SMILES | Inhibition |
| --- | --- |
| CCCC1(NC[C@@H](O)[C@H](Cc2ccccc2)NC(=O)c2cc(NCC)cc(N3CCCCS3(=O)=O)c2)CC1.Cl | 1% |
| Fc1ccc(Nc2ccnc3cc(-c4ccc(CNCCN5CCOCC5)o4)ccc23)c(Cl)c1 | 34% |
| CN(CCN(C)C(=O)NCc1ccccc1)C(=O)NCc1ccccc1 | 2% |
| CCCCN(C)CC#Cc1ccc(-c2ccc3[nH]c(C)c(Br)c(=O)c3c2)cn1 | 3% |
| Cc1ccc(NC(=O)c2ccc3ncccc3c2)cc1OC1CCN(CCC(C)C)C1.O=C(O)C(F)(F)F (stereo not drawn) | 5% |
| Cc1ccc(O)cc1Nc1ccnc2ccc(-c3csc(CNCCN4CCOCC4)n3)cc12 | 0% |
| N#Cc1cccc(Nc2nccc(Nc3ccc(Oc4ccccc4)cc3)n2)c1 | 12% |
| CCOc1ccc2[nH]c(C)cc(=NN=Cc3ccc(Cl)cc3)c2c1 | 0% |
